Assay outcomes: PubChem, National Center for Advancing Translational Sciences (NCATS)
HCV inhibitor – qHTS Assay for Inhibitors of Hepatitis C Virus (HCV); Huh7.5.1 HCVcc-Cre infection, luciferase reporter, 44 h; Potency, µM (titrated, usually from 41.8 µM), inactives show at the highest dose activity change, negative = inhibition, hits mostly inhibitors; 340,000 compounds, 3.4% hits; AID 651820, 2012; note: potency is the fitted concentration of half-maximal effect
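Luciferase read-out (15 sec integration) after a 15 min room-temperature substrate step quantifies HCVcc-Cre infection. Cells, 1,000 per well, had compound added 4 h post-plating, then virus at ~0.5 moi, and were cultured 44 h.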
LASV entry inh – qHTS for Inhibitors of binding or entry into cells for Lassa Virus. Lassa virus pseudotype entry inhibition, cell reporter. Potency, µM (doses to about 37.9 µM), inactives show at the top dose activity change, negative = inhibition, actives largely listed as inhibitors. 300,000 compounds, 1.2% hits. AID 540256, 2011; calls by dose curve; tested in HEK293 cells; note: potency is the fitted concentration of half-maximal effect; nearly all actives have a fitted effect of over 50% in size
HCMV inh – qHTS Assay for inhibitors of the human cytomegalovirus (HCMV); 410,000 compounds, 4.5% hits; activity change, negative = inhibition, % at 57.5 µM; HFF cells, HCMV-luciferase reporter, 72 h; hits give low values; in the data active = activity change below about -60%; inconclusive = no clear call, values can overlap the other calls; inactive = above about -39%
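Screen run at 2 compound doses on HFFs infected with reporter HCMV, MOI 1 PFU/cell. Luciferase activity from cell lysates at 72 h post infection gave inhibition relative to buffer-only and Salinomycin wells.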
MARV entry inh – qHTS for inhibitors of binding or entry into cells for Marburg Virus. Marburg virus pseudotyped entry inhibition, cell reporter. Potency, µM (top dose mostly 37.8 µM), for the others: at the highest dose activity change, negative = inhibition, actives largely listed as inhibitors. 300,000 compounds, 1.8% hits. AID 540276, 2011; calls by dose curve; tested in HEK293 cells; note: potency is the fitted concentration of half-maximal effect
Pf growth 48h – Primary qHTS for delayed death inhibitors of the malarial parasite plastid, 48 hour incubation | P. falciparum luciferase growth in erythrocytes, 48 h | Potency, µM (doses to about 28.7 µM), inactives show at the top dose activity change, negative = inhibition, most hits filed as inhibitors | 310,000 compounds, 5.9% hits | AID 504832, 2011; note: potency is the fitted concentration of half-maximal effect
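Read-out is firefly luciferase luminescence from an integrated reporter in P. falciparum, so falling signal marks reduced parasite growth. Infected erythrocytes were at 2% hematocrit and 0.1% parasitemia (final) in Albumax-supplemented RPMI 1640.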
Pf growth 96h – Primary qHTS for delayed death inhibitors of the malarial parasite plastid, 96 hour incubation; P. falciparum luciferase reporter growth, 96 h; Potency, µM (titrated, usually from 28.7 µM), inactives show at the highest dose activity change, negative = inhibition, usual class: inhibitors; 320,000 compounds, 6.9% hits; note: potency is the fitted concentration of half-maximal effect
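P. falciparum expressing integrated firefly luciferase, in erythrocytes at 2% hematocrit, 0.05% parasitemia, incubated with compounds 96 h at 37 C, 5% CO2. Growth inhibition read as loss of luminescence; two-generation exposure targets delayed-death apicoplast inhibitors.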
* = called active by the depositor; [ ] = dose if it differs, or a comment. This is a sample that favours compounds with a hit; in the whole collection about 14% have one here. Unless noted, calls come from the whole dose curve; as a rule, active = well fitted inhibition curve with a large enough effect; inconclusive = small, poorly fitted or top-dose-only effect, or another doubt; inactive = no such curve, though single readings can be large or run the other way. % is set by controls: 0 for no effect and ±100 for the full control effect.

`CC(=O)c1c(C(C)=O)c(C)n(NC(=O)c2ccc(Cl)cc2)c1C` gave HCV inhibitor 3%, LASV entry inh -7%, HCMV inh -19, MARV entry inh 4% and Pf growth 96h 6%.
Screening CCn1c(/C=C/Nc2ccccc2)[n+](CC)c2ccc(Cl)cc21 returned HCV inhibitor -14%, LASV entry inh -11%, HCMV inh 11, MARV entry inh inconclusive, Pf growth 48h inconclusive and Pf growth 96h 8.3µM*.
For CCC12CN3CCN(CC(C3)/C1=N/NC(N)=O)C2 the results were HCV inhibitor 7%, LASV entry inh 18%, HCMV inh -35, MARV entry inh 7%[46.1 µM], Pf growth 48h 6% and Pf growth 96h 0%.
`Cc1ccccc1Nc1nc(N)nc(COC(=O)c2cccc(S(=O)(=O)N(C)C)c2)n1` gave HCV inhibitor inconclusive, LASV entry inh -14%, HCMV inh -7, MARV entry inh 7%, Pf growth 48h -22% and Pf growth 96h inconclusive.
`COc1cc(CC(=O)O)c(C(C)=O)cc1OC` gave HCV inhibitor 20%, LASV entry inh -2%, HCMV inh -9, MARV entry inh 2%, Pf growth 48h 7% and Pf growth 96h 3.7µM*.
`O=C(NCc1ccc(F)cc1)c1ccc(N2CCc3ccccc32)c([N+](=O)[O-])c1` gave HCV inhibitor inconclusive, LASV entry inh 18µM*, HCMV inh inconclusive, MARV entry inh inconclusive, Pf growth 48h inconclusive and Pf growth 96h inconclusive.
For CCOC(=O)CN(C(=O)CSc1nnc(C)n1-c1ccccc1)c1ccccc1 the results were HCV inhibitor 0%, LASV entry inh -1%, HCMV inh -5, MARV entry inh 5%, Pf growth 48h 1% and Pf growth 96h 5%.
[O-][n+]1c2ccccc2cc2ccccc21 was read as HCV inhibitor inconclusive, HCMV inh 4, Pf growth 48h 2.6µM* and Pf growth 96h 7.4µM*.
Screening CN(C)c1ccc(-c2n[nH]c(=S)n2-c2ccccc2)cc1 returned HCV inhibitor -5%, LASV entry inh -22%[46.1 µM], HCMV inh 15, MARV entry inh -23%[46.1 µM], Pf growth 48h 2%[5.75 µM] and Pf growth 96h inconclusive.
Screening CN(C)c1ccc(S(=O)(=O)N2CCCCC2)cc1NC(=O)C1=NN(c2ccccc2)C(=O)CC1 returned HCV inhibitor -3%, HCMV inh 0, Pf growth 48h -19% and Pf growth 96h 5.9µM*.
Cc1ccc(N(CC(=O)NCc2cccnc2)S(C)(=O)=O)cc1C was read as HCV inhibitor 3%, LASV entry inh 2%, HCMV inh 25, MARV entry inh inconclusive, Pf growth 48h 11% and Pf growth 96h 4.1µM*.
For CC1Cc2cc(S(=O)(=O)CCC(=O)Nc3ccc(F)cc3)ccc2N1C(=O)C1CC1 (stereo not drawn) the results were LASV entry inh 0%[46.1 µM] and HCMV inh 20.
`COc1cc(OC)c(C2=NOC(C(=O)N3CCCc4ccccc43)C2)cc1Cl` (stereo not drawn) gave HCV inhibitor 5.6µM*, LASV entry inh 1%, HCMV inh -30, MARV entry inh inconclusive and Pf growth 96h 8.3µM*.
`CCOc1ccc(CNC(=O)c2nnc(CS(=O)(=O)c3ccccc3)o2)cc1OC` gave HCV inhibitor inconclusive, HCMV inh 26, Pf growth 48h 4.7µM* and Pf growth 96h inconclusive.
`COc1ccc(/C=C/C(=O)Nc2cc(F)ccc2C)cc1S(=O)(=O)N1CCOCC1` gave HCV inhibitor inconclusive, LASV entry inh -39%[46.1 µM], HCMV inh -24, MARV entry inh 3%[46.1 µM], Pf growth 48h 15µM* and Pf growth 96h inconclusive.
